The full ranking holds about 68,000 sequences; the median of “fluorescence intensity (a.u.)” is about 9,100, and the highest 2% start at about 16,000. What follows is part of a selection rich in the highest values, with near analogues and random picks from the rest.
These sequences were tested against OsWRKY34 (Oryza sativa, UniProt Q0JBA9 1-250) (assay: protein-binding microarray (RPBM); PBS, 2% BSA, 51.3 ng/ul salmon testes DNA, 50 uM zinc acetate, 200 nM TF, 25 C, 1 h; high values mean tight binding). Conditions: protein: recombinant; tags: N-terminal polyhistidine and DsRed monomer fusion (pET32a); label: CyDye5-dUTP incorporated in the synthesized complementary strand; 3' TTTTT single-stranded linker to array surface; dsDNA, one strand shown.
How it was run: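 Using Ni–NTA, transcription factors fused N-terminally to polyhistidine and DsRed were purified after expression in E. coli BL21-CodonPlus. These were incubated at 200 nM with a blocked, double-stranded custom Agilent array for 1 h at 25 °C in a buffer containing 50 µM zinc acetate, and the array was washed. The binding signal is per-feature fluorescence intensity (arbitrary units) on an Axon 4000B scanner.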

OsWRKY34, sequence (Q0JBA9 entry or part of it): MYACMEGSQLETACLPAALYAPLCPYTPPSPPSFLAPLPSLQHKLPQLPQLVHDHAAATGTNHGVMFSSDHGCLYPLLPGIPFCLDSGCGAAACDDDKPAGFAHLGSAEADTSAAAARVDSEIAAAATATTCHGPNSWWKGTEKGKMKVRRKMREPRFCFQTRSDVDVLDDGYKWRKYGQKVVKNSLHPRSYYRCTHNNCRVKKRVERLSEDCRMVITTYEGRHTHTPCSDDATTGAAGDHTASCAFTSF

**Q.** With “ACGACCCCTCCAACACATTTCCCTCGCGTCTCGTTGCGATCGGAGTCACCTAGTGCAG” as the sequence, how does the binding signal read?
**A.** The binding signal was 8480 fluorescence intensity (a.u.).

**Q.** For “CGGAACCGCTCCTCGAGAAGCTCTCGAATTCCTCGTCGTCCGGAGTCACCTAGTGCAG”, which binding signal is on record?
**A.** Its binding signal is 9310 fluorescence intensity (a.u.).

**Q.** With “TACTCCCTCTGTTTTTTAATAGATGACGCCGTTGACTTTTCGGAGTCACCTAGTGCAG” as the sequence, how does the binding signal read?
**A.** Its binding signal is 17100 fluorescence intensity (a.u.).

**Q.** How did the binding signal turn out when “GATGCGCGCGAACGGAGACGACGGGGTAGGGTGGGGAGGGCGGAGTCACCTAGTGCAG” was run?
**A.** The binding signal was 12300 fluorescence intensity (a.u.).

**Q.** “CGGTTCTTGTCGTAGAAAGCTCCGTGTTATCGTTTATATTCGGAGTCACCTAGTGCAG” was tested. Which binding signal did it give?
**A.** The binding signal was 8090 fluorescence intensity (a.u.).

**Q.** Which binding signal does the source give for “GTGGGAGTGGCGGTGTCGGGTCCGGAACGAAACGGCGGGGCGGAGTCACCTAGTGCAG” here?
**A.** The binding signal was 10300 fluorescence intensity (a.u.).

**Q.** Which binding signal does the source give for “GGTGGGCGGAGTGGGAGGGGAGGCATCGGCGCCTCGGTGGCGGAGTCACCTAGTGCAG” here?
**A.** Its binding signal is 16800 fluorescence intensity (a.u.).

**Q.** “CAACGGCGAATCAACGCCCGAACCGACTCTTTTATCTTTTCGGAGTCACCTAGTGCAG” was tested. Which binding signal did it give?
**A.** Its binding signal is 9920 fluorescence intensity (a.u.).

**Q.** “GGCCGAGCAGGTCTCCCGCGCCTTCGACATCCCTCTGCCACGGAGTCACCTAGTGCAG” was tested. Which binding signal did it give?
**A.** The binding signal was 8600 fluorescence intensity (a.u.).

**Q.** How did the binding signal turn out when “CGCCGTTGACTTTTCATATAATATTTAACAATTCGCTTTACGGAGTCACCTAGTGCAG” was run?
**A.** Its binding signal is 36800 fluorescence intensity (a.u.).

**Q.** “ATTGTATTCCTACTTGGACTCTTATTTTCTTTTCTAATTTCGGAGTCACCTAGTGCAG” was tested. Which binding signal did it give?
**A.** The binding signal was 10300 fluorescence intensity (a.u.).

**Q.** With “CAAGCCGGGCGGGAGCCGTGGCGGCGGCCGGGCGGGCGGGCGGAGTCACCTAGTGCAG” as the sequence, how does the binding signal read?
**A.** The binding signal was 8260 fluorescence intensity (a.u.).

**Q.** With “CGAACGGTTTAACATATTTAAAAAAGTCAACGGCGTCAAACGGAGTCACCTAGTGCAG” as the sequence, how does the binding signal read?
**A.** Its binding signal is 8310 fluorescence intensity (a.u.).

**Q.** How did the binding signal turn out when “GGAGGAGGGGTGGGGTGTTGAGCCCTGGAGAAGCCACCGCCGGAGTCACCTAGTGCAG” was run?
**A.** Its binding signal is 21000 fluorescence intensity (a.u.).

**Q.** For “GAGGTCTACTGTTATTGGGGATTCTTTTTGGGTGGGGTGGCGGAGTCACCTAGTGCAG”, which binding signal is on record?
**A.** The binding signal was 31300 fluorescence intensity (a.u.).

**Q.** Which binding signal does the source give for “TGGAGGAGGGGAGGCCGGGGATTGTTTTTATAGGGGAGGGCGGAGTCACCTAGTGCAG” here?
**A.** The binding signal was 30500 fluorescence intensity (a.u.).

**Q.** For “AAACAGAGGTTTTTCTCCTGTACATGTGTCCCATGCCAACCGGAGTCACCTAGTGCAG”, which binding signal is on record?
**A.** Its binding signal is 9880 fluorescence intensity (a.u.).

**Q.** With “ACCTCTAACCGCCACTAGTTTTTTATACTCTTCTCTATAGCGGAGTCACCTAGTGCAG” as the sequence, how does the binding signal read?
**A.** The binding signal was 8470 fluorescence intensity (a.u.).

**Q.** “GTGATTGGATGGGTAGTGGAGACAGGTGGGAAAAATGAATCGGAGTCACCTAGTGCAG” was tested. Which binding signal did it give?
**A.** Its binding signal is 8510 fluorescence intensity (a.u.).

**Q.** Which binding signal does the source give for “AGTGGGTGGTGGTGGTGGTGGTGGTGCGAGGCCGTCGCTGCGGAGTCACCTAGTGCAG” here?
**A.** The binding signal was 20500 fluorescence intensity (a.u.).

**Q.** “TTCTTCGGTGGTGGTGGTGGTGGGATGGAAGAGGAGGAAGCGGAGTCACCTAGTGCAG” was tested. Which binding signal did it give?
**A.** Its binding signal is 25800 fluorescence intensity (a.u.).

**Q.** Which binding signal does the source give for “ATCTCTTAACCTTTTTCTTATTACCAAACATGCTAACGGTCGGAGTCACCTAGTGCAG” here?
**A.** The binding signal was 8030 fluorescence intensity (a.u.).

**Q.** How did the binding signal turn out when “ACTGAGTACTGTTCGGTTGGGTCTGGCATCGGATGTTTCCCGGAGTCACCTAGTGCAG” was run?
**A.** The binding signal was 8340 fluorescence intensity (a.u.).

**Q.** For “TTTATTGTTGTTTTTGGGTTGGTTTGGTTTGATTCCGATGCGGAGTCACCTAGTGCAG”, which binding signal is on record?
**A.** Its binding signal is 9120 fluorescence intensity (a.u.).

**Q.** For “TCTTCATTTCCGTGTTCAGCAGCTTTGCAATAATTTCTATCGGAGTCACCTAGTGCAG”, which binding signal is on record?
**A.** The binding signal was 11900 fluorescence intensity (a.u.).

**Q.** “ATGTTGATATTGTGGTTGGTTGTGGGCATGTTACATTTTCCGGAGTCACCTAGTGCAG” was tested. Which binding signal did it give?
**A.** Its binding signal is 11500 fluorescence intensity (a.u.).

**Q.** For “ACACACCGCGGGTTGGAGGAGGAGGAGGAGGAGGTAGGGGCGGAGTCACCTAGTGCAG”, which binding signal is on record?
**A.** Its binding signal is 10500 fluorescence intensity (a.u.).

**Q.** Which binding signal does the source give for “CTAAATATTTAACGCTGTTGACTTTTTAAAACATATTTGACGGAGTCACCTAGTGCAG” here?
**A.** Its binding signal is 9280 fluorescence intensity (a.u.).

**Q.** For “TTAAAAAAAGTTGGGTAATTGTGGGGTTTGTTTTTTCTCCCGGAGTCACCTAGTGCAG”, which binding signal is on record?
**A.** Its binding signal is 9490 fluorescence intensity (a.u.).

**Q.** Which binding signal does the source give for “GAGGTGGCTGGAGTGGGGTTTAGTGTTGGTTGTTAGGGATCGGAGTCACCTAGTGCAG” here?
**A.** Its binding signal is 13500 fluorescence intensity (a.u.).

**Q.** Which binding signal does the source give for “GATGACGTTGTTAACTTTTTATCACACGTTTGACCATTCGCGGAGTCACCTAGTGCAG” here?
**A.** Its binding signal is 8510 fluorescence intensity (a.u.).

**Q.** With “TAAAATTCTGTTCCGCCGCGTTTGCCCTCGTCAACTAATCCGGAGTCACCTAGTGCAG” as the sequence, how does the binding signal read?
**A.** The binding signal was 9750 fluorescence intensity (a.u.).

**Q.** For “CTGCGGCGAGAGGTGGGAGGCGGGGCGGTTGTACGTGTGCCGGAGTCACCTAGTGCAG”, which binding signal is on record?
**A.** Its binding signal is 11000 fluorescence intensity (a.u.).

**Q.** With “GTTCTTTTGGGCAATCTCGTCTGTATTCCTTTGTCGTCTACGGAGTCACCTAGTGCAG” as the sequence, how does the binding signal read?
**A.** Its binding signal is 10800 fluorescence intensity (a.u.).

**Q.** “TGACGCCGTTAACTTTTTCTCACATATTTGACTATTTGTCCGGAGTCACCTAGTGCAG” was tested. Which binding signal did it give?
**A.** Its binding signal is 10900 fluorescence intensity (a.u.).

**Q.** For “GTTTTCTTTCTTTTTTTTTTCCACCTGTCGCACTGTACATCGGAGTCACCTAGTGCAG”, which binding signal is on record?
**A.** The binding signal was 11800 fluorescence intensity (a.u.).

**Q.** “TTCTTCCCAGATCGTGCTTCTCCCACTCGGATCAGCCGCCCGGAGTCACCTAGTGCAG” was tested. Which binding signal did it give?
**A.** The binding signal was 8110 fluorescence intensity (a.u.).

**Q.** How did the binding signal turn out when “AAGCTCCGATCCACAGCGCACCTCGAGCCCTACCTCCGATCGGAGTCACCTAGTGCAG” was run?
**A.** The binding signal was 8940 fluorescence intensity (a.u.).

**Q.** Which binding signal does the source give for “GCCTGCGCCGATCCCCATCCATTCCGCGAGCGAGCGAGTGCGGAGTCACCTAGTGCAG” here?
**A.** Its binding signal is 8160 fluorescence intensity (a.u.).

**Q.** For “TATGGGTAGGTTCTTGTTCTATGGGGCAGGGGTCTTAAAGCGGAGTCACCTAGTGCAG”, which binding signal is on record?
**A.** The binding signal was 17100 fluorescence intensity (a.u.).

**Q.** Which binding signal does the source give for “ACCATCACTTTTACTCTCTTTCTGCCTTAAAATCTCAATACGGAGTCACCTAGTGCAG” here?
**A.** Its binding signal is 8590 fluorescence intensity (a.u.).

**Q.** “AGTGTTAATCTTACTCCTTGTTGTATATTGCTAAGTTTTTCGGAGTCACCTAGTGCAG” was tested. Which binding signal did it give?
**A.** Its binding signal is 12900 fluorescence intensity (a.u.).

**Q.** “CTCTCTCTCTGCTGCTGCTCTCTAATCAGTAACCAGTAGTCGGAGTCACCTAGTGCAG” was tested. Which binding signal did it give?
**A.** The binding signal was 9580 fluorescence intensity (a.u.).

**Q.** For “GCTCTTATCCCGAGCTCGTGTCACTGGTGGGGTGGGGCCCCGGAGTCACCTAGTGCAG”, which binding signal is on record?
**A.** Its binding signal is 16600 fluorescence intensity (a.u.).

**Q.** “GCTGCGGCCGTCAACGTGGTCGTCGTCTCCGCGGCCGCCGCGGAGTCACCTAGTGCAG” was tested. Which binding signal did it give?
**A.** The binding signal was 46900 fluorescence intensity (a.u.).
